DT40 TDP1 no CPT: qHTS for Inhibitors of human tyrosyl-DNA phosphodiesterase 1 (TDP1): qHTS in cells in absence of CPT; DT40 Tdp1-/- hTDP1 cells, no CPT, ATP luminescence, 48 h; Potency, µM (series often up to 46.2 µM), inactives show top-dose activity change, negative = growth inhibition, usual class: inhibitors; 15% of 420,000 active; also: nearly all actives have a fitted effect of over 55% in size
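Readout: luminescence from CellTiter-Glo after 30 min in the dark at RT. Cells: DT40 Tdp1-/- with stable hTDP1, 400/well. Exposure: compounds alone, ≥48 hr, 37 °C.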
Gal4-VP16 FLuc: VP16 counterscreen qHTS for inhibitors of ROR gamma transcriptional activity; Drosophila S2 Gal4-VP16 UAS-luciferase, luminescence, 20 h; Potency, µM (top dose mostly 53.6 µM), inactives show at the top dose activity, negative = inhibition, hits mostly inhibitors; 3.5% of 310,000 active; AID 2546, 2010;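 also: Gal4-VP16 expression switched on by copper sulfate through the metallothionein promoter; nearly all actives have a fitted effect of over 50% in size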
ALOX12 inh: Primary qHTS assay for inhibitors of human arachidonate 12S-lipoxygenase (ALOX12): Round 2 | 1.1% of 580,000 active | purified 12hLO, xylenol orange hydroperoxide absorbance | Potency, µM (highest dose often 108 µM), inactives show top-dose activity change, negative = inhibition, usual class: inhibitors | Polyunsaturated fatty acid lipoxygenase ALOX12 (Homo sapiens), P18054
Target sequence (P18054 whole entry, looked up): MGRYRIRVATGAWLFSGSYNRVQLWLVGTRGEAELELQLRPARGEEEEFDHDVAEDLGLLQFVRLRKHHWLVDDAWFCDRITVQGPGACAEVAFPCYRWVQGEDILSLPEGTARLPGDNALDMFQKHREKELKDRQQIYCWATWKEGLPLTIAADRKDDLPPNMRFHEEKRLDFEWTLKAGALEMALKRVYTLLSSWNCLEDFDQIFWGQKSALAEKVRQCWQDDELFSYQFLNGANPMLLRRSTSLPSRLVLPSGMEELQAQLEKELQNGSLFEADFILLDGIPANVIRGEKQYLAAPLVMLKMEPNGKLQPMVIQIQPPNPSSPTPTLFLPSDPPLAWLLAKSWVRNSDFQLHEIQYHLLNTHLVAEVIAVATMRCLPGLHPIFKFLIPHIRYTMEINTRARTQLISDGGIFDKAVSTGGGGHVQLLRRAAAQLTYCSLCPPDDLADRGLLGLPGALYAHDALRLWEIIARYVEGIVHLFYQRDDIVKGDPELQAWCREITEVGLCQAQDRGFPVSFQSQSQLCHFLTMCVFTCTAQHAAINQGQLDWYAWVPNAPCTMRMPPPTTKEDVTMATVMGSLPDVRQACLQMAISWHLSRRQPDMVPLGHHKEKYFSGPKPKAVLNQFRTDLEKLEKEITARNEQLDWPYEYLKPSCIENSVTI
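Hydroperoxide product was detected by ferrous iron/xylenol orange as the 573 to 405 nm absorbance ratio. Arachidonic acid at 40 uM (final) was turned over for 30 min at room temperature by 150 nM human 12hLO, pH 7.0 Hepes buffer, after 15 min compound preincubation.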
ELG1 DNA repair: qHTS screen for small molecules that inhibit ELG1-dependent DNA repair in human embryonic kidney (HEK293T) cells expressing luciferase-tagged ELG1; 2.3% of 330,000 active; HEK293T ELG1-luciferase reporter, luminescence, 16 h; DNA damage induced by 5-fluorouridine; Potency, µM (titrated, usually from 46.1 µM), without a hit: at the highest dose activity change, negative = inhibition, usual class: inhibitors; also: nearly all actives have a fitted effect of over 55% in size
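Reporter activity after DNA damage by 5-fluorouridine is monitored. Compound-treated cells incubate 16 hr at 37 °C, then ONE-Glo is added for 30 min before luminescence reading.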
DT40 TDP1 CPT: qHTS for Inhibitors of human tyrosyl-DNA phosphodiesterase 1 (TDP1): qHTS in cells in presence of CPT; chicken DT40 Tdp1-/-;hTDP1 cells + 20 nM CPT, ATP luminescence, 48 h; 12% of 420,000 active; Potency, µM (series often up to 46.2 µM), without a hit: top-dose activity change, negative = growth inhibition, actives largely listed as inhibitors; also: nearly all actives have a fitted effect of over 55% in size
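Cell growth measured by CellTiter-Glo luminescence after a minimum 48 h, 37 C compound exposure with 20 nM CPT in Tdp1-knockout DT40 cells stably expressing hTDP1, seeded 400/well; qHTS titration format.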
RORgamma inh: qHTS for inhibitors of ROR gamma transcriptional activity. Drosophila S2 Gal4-RORgamma UAS-luciferase reporter, 20 h. Potency, µM (doses to about 53.6 µM), inactives show at the top dose activity change, negative = inhibition, hits mostly inhibitors. 5.4% of 310,000 active; also: nearly all actives have a fitted effect of over 60% in size
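Schneider cells (Drosophila), stable Gal4 DBD–ROR gamma + UAS-luc; 1 hr cmpd preincubation; Cu2+ induction 700 uM final; 20 hr ambient; luminescence.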
* marks the source's active call; other numbers are inactive results; [ ] = another dose, or the depositor's remark. Shown are actives, neighbours in structure and some others; about 15% of the full set was active somewhere. Calls follow the shape of the dose curve; as a rule, active = well fitted curve in the direction sought with a large enough effect; inconclusive = small, poorly fitted or top-dose-only effect, or another doubt; inactive = no such curve, though single readings can be large; an effect the other way counts as inactive or inconclusive. % is scaled to controls: 0 for no effect and ±100 for the full control effect; potency is read from the fitted curve at half-maximal effect.

`CCCc1cnc(Nc2nc(C(N)Cc3ccc(OC)cc3)cs2)nc1` (centres undefined) gave DT40 TDP1 no CPT inconclusive, ALOX12 inh -22% and DT40 TDP1 CPT inconclusive.
`O=C1CCCCC(C(=O)O)N1` (centres undefined) gave ALOX12 inh 5%.
Screening CC(/C=C/c1ccccc1)=N/NC(=O)c1cccc(Br)c1 returned DT40 TDP1 no CPT 23µM*, Gal4-VP16 FLuc 3.5µM*, ALOX12 inh -1%, ELG1 DNA repair -6%, DT40 TDP1 CPT inconclusive and RORgamma inh 2.2µM*.
For CCN(CC)C[C@H]1O[C@H](Cc2cc(-c3ccccc3)on2)CC[C@@H]1O the results were ALOX12 inh 3%[176 µM].
`O=C1c2ccccc2[C@@H]2Cc3csc[n+]3[C@H]12` gave DT40 TDP1 no CPT 5.2µM*, ALOX12 inh -7% and DT40 TDP1 CPT 3.7µM*.
For CC(C)CSc1ncnc2c1oc1nc3c(cc12)COC(C)(C)C3 the results were DT40 TDP1 no CPT -3%, Gal4-VP16 FLuc 4%, ALOX12 inh 4%, ELG1 DNA repair 11%, DT40 TDP1 CPT 1% and RORgamma inh 29%.
CN(C)S(=O)(=O)c1ccc2[nH]cc(/C=C/c3nc4ccccc4c(=O)n3-c3ccccc3)c2c1 was read as DT40 TDP1 no CPT 5.2µM*, Gal4-VP16 FLuc -9%, ALOX12 inh -7%, ELG1 DNA repair inconclusive, DT40 TDP1 CPT 5.8µM* and RORgamma inh -9%.
CC(C)(C)OC(=O)C[C@H]1C/C=C\C[C@H](CC(=O)N[C@@H](CO)Cc2ccccc2)C(=O)N[C@H](C(C)(C)C)COC1=O was read as DT40 TDP1 no CPT inconclusive, ALOX12 inh -90%, ELG1 DNA repair -13% and DT40 TDP1 CPT inconclusive.
CCOc1ccc2ncc(S(=O)(=O)c3ccccc3)c(N3CCCCC3)c2c1 was read as ALOX12 inh -22%.
For Cc1cc(C)n2nc(C(=O)N3CCC4(CC3)C(=O)Nc3ccccc34)cc2n1 the results were ALOX12 inh 29%.
For CCOC(=O)C1CCCN(C(=O)c2cc3cc(F)ccc3[nH]2)C1 (centres undefined) the results were DT40 TDP1 no CPT inconclusive, Gal4-VP16 FLuc 6%, ALOX12 inh 363%, ELG1 DNA repair inconclusive, DT40 TDP1 CPT inconclusive and RORgamma inh 28%.
`COC(=O)c1sc(Nc2ccccc2)nc1C` gave DT40 TDP1 no CPT -10%, Gal4-VP16 FLuc 2%, ALOX12 inh -8%, ELG1 DNA repair inconclusive, DT40 TDP1 CPT -18% and RORgamma inh 12%.
For COc1ccccc1NC(=S)NC(C)C(c1cccs1)N1CCOCC1 (centres undefined) the results were DT40 TDP1 no CPT inconclusive, Gal4-VP16 FLuc inconclusive, ALOX12 inh 0%, ELG1 DNA repair -2%, DT40 TDP1 CPT inconclusive and RORgamma inh 13µM*.
`COc1ccccc1N(CC(=O)Nc1ccc(S(=O)(=O)N2CCCCC2)cc1)S(C)(=O)=O` gave DT40 TDP1 no CPT 18µM*, Gal4-VP16 FLuc -5%, ALOX12 inh -6%, ELG1 DNA repair inconclusive, DT40 TDP1 CPT inconclusive and RORgamma inh inconclusive.
Screening CN(Cc1cccs1)C(=O)CC1CC2CCC1C2 (centres undefined) returned ALOX12 inh 2%.
CCc1nc2ccc(C(=O)N(CC)CCN(C)C)cn2c1N(C)Cc1ccc(OC)cc1 was read as DT40 TDP1 no CPT -18%, ALOX12 inh -22% and DT40 TDP1 CPT -17%.
Screening Cc1cnc(C2OCCO2)c2cccc(N)c12 returned DT40 TDP1 no CPT 8.2µM*, ALOX12 inh -9% and DT40 TDP1 CPT inconclusive.
`CN(C)S(=O)(=O)c1ccc(NC(=O)CN2CCN(C(c3ccccc3)c3ccccc3)CC2)cc1` gave DT40 TDP1 no CPT 21µM*, Gal4-VP16 FLuc -3%, ALOX12 inh 6%, ELG1 DNA repair 11%, DT40 TDP1 CPT inconclusive and RORgamma inh -12%.
`COc1ccc(S(=O)(=O)N2CCN(C(=O)c3ccccc3Cc3ccccc3)CC2)cc1OC` gave DT40 TDP1 no CPT 23µM*, ALOX12 inh 8% and DT40 TDP1 CPT inconclusive.
Screening O=C1NC(=Nc2ccc(O)cc2)S/C1=C\C=C\c1ccco1 returned DT40 TDP1 no CPT 0.73µM*, Gal4-VP16 FLuc inconclusive, ALOX12 inh -23%, ELG1 DNA repair inconclusive, DT40 TDP1 CPT 0.82µM* and RORgamma inh 5%.
Screening COc1ccc(-c2nn(-c3ccccc3)cc2CN(C)CCn2ccnc2C)c(F)c1 returned DT40 TDP1 no CPT inconclusive, Gal4-VP16 FLuc -2%, ALOX12 inh 5%, ELG1 DNA repair -4%, DT40 TDP1 CPT 18µM* and RORgamma inh -38%.
`Cc1ccc(Nc2nc3ccccc3c(=O)s2)cc1` gave DT40 TDP1 no CPT -25%, Gal4-VP16 FLuc 11µM*, ALOX12 inh -4%, ELG1 DNA repair 21%, DT40 TDP1 CPT -1% and RORgamma inh 6.3µM*.
Cc1ccc(NC(=O)Cn2c(=O)n(Cc3ccco3)c(=O)c3ccc(C(=O)NC4CCCC4)cc32)c(C)c1 was read as DT40 TDP1 no CPT 16µM*, ALOX12 inh 0% and DT40 TDP1 CPT 16µM*.
For COc1ccc(OC)c2sc(N3CCN(C(=O)CCS(=O)(=O)c4ccc(F)cc4)CC3)nc12 the results were DT40 TDP1 no CPT 21µM*, ALOX12 inh -20% and DT40 TDP1 CPT 18µM*.
Cc1ccc(Cn2ncc3c(N4CCN(c5ccc(C)cc5)CC4)ncnc32)cc1 was read as DT40 TDP1 no CPT inconclusive, Gal4-VP16 FLuc -2%, ALOX12 inh -14%, ELG1 DNA repair -20%, DT40 TDP1 CPT -25% and RORgamma inh 4%.
For CNC(=S)N/N=C(\C)c1cccc([N+](=O)[O-])c1 the results were DT40 TDP1 no CPT 2.9µM*, Gal4-VP16 FLuc 4.5µM*, ALOX12 inh inconclusive, ELG1 DNA repair 27%, DT40 TDP1 CPT 1.3µM* and RORgamma inh 3.5µM*.
Screening CCc1cccc(-n2nnnc2N2CCN(C(=O)Cc3ccc(C)c(F)c3)CC2)c1 returned ALOX12 inh 9%[6.33 µM].
